Test results taken from PubChem BioAssay (NCI).
Compounds without any hit were thinned out: in the full panel of roughly 79,000, 15% have a hit. Calls of active or inactive are those of the source. No stated cut-off is given here; in the data, active means growth inhibition above about 70%; inactive means the rest.

How the values were obtained:
[1] = NCI Yeast Anticancer Drug Screen. Data for the rad50 strain (AID 155);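 further: 0% = growth of vehicle-only cultures of the same strain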; conditions: S. cerevisiae rad50 strain growth inhibition; at 50.0 µM; hits give high values
Summary of the method: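 Relative growth inhibition (compound vs vehicle) was measured in yeast with a defined repair-gene alteration.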

[2] = NCI Yeast Anticancer Drug Screen. Data for the mec2-1 strain (AID 157); conditions: S. cerevisiae mec2-1 strain, at 50.0 µM, hits give high values
Summary of the method: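 Cells of the genetically defined mec2-1 yeast strain are incubated with test compound. Inhibition of growth is calculated against vehicle-treated controls.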

[3] = NCI Yeast Anticancer Drug Screen. Data for the sgs1 mgt1 strain (AID 161);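 further: 0% = growth of cultures given vehicle only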; conditions: S. cerevisiae sgs1 mgt1 strain, at 50.0 µM, hits give high values
Summary of the method: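 Genetically altered yeast, compound exposure, growth inhibition relative to vehicle.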

[4] = NCI Yeast Anticancer Drug Screen. Data for the cln2 rad14 strain (AID 165);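 further: 0% = growth equal to vehicle treated cultures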; conditions: S. cerevisiae cln2 rad14 strain, at 50.0 µM, hits give high values
Summary of the method: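 The screen exposed genetically defined yeast (cln2 rad14) to test compounds and scored growth inhibition relative to vehicle-treated controls.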

[5] = NCI Yeast Anticancer Drug Screen. Data for the bub3 strain (AID 167); conditions: S. cerevisiae bub3 mutant strain, at 50.0 µM, hits give high values
Summary of the method: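 Screening used yeast with an engineered genetic alteration affecting cell cycle control. Compound-exposed cultures were compared with vehicle cultures, and reduced growth was taken as inhibition.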

[6] = NCI Yeast Anticancer Drug Screen. Data for the mlh1 rad18 strain (AID 175); conditions: S. cerevisiae mlh1 rad18 strain growth inhibition; at 50.0 µM; hits give high values
Summary of the method: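 Compound-treated yeast growth, normalised to vehicle controls. Strain bears defined DNA repair mutations.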

Measured: growth inhibition

COc1ccccc1NC(=S)NCCO
inactive: [1] 7.25% | [2] 8.7% | [3] 17.6% | [4] 0.8% | [5] 21.1% | [6] 13.6%

CCN(CC)C(=O)CS(=O)(=O)c1ccc(N)cc1
inactive: [1] 3.55% | [2] -8.5% | [3] 2% | [4] 23.9% | [5] 7.35% | [6] 14.7%

COc1cc(C2[C@H]3C(=O)N(c4ccc(Cc5ccc(N6C(=O)[C@@H]7ON(c8ccccc8)C(c8cc(OC)c(OC)c(OC)c8)[C@@H]7C6=O)cc5)cc4)C(=O)[C@H]3ON2c2ccccc2)cc(OC)c1OC (stereo partly specified)
inactive: [1] -2.25% | [2] 5.2% | [3] 3.75% | [4] 27.5% | [5] 25.9% | [6] -6.3%

Cn1c(=O)c2[nH]c(=S)n(CC3CCCCC3)c2n(C)c1=O
inactive: [1] -1.95% | [2] -3.55% | [3] -8.4% | [4] -29% | [5] 0.1% | [6] 17.4%

CN1CCC(C(O)c2ccccc2)CC1 (stereo unspecified)
inactive: [1] 3.95% | [2] -3.8% | [3] -6.15% | [4] -24.4% | [5] 3.95% | [6] 5.5%

Cc1n[nH]c(=O)n1-n1cccc1
inactive: [1] -10.1% | [2] -5.35% | [3] -35.5% | [4] 7.1% | [5] -37.2% | [6] 2.55%

O=c1/c(=C/c2ccccc2O)sc2nc3ccccc3n12
inactive: [1] 9.65% | [2] -42.2% | [3] 18.9% | [4] 15% | [5] 10.4% | [6] 20.9%

COc1cc(OC)c(-c2oc3ccccc3c(=O)c2O)c(OC)c1
inactive: [1] -9.5% | [2] 12.7% | [3] 2.4% | [4] -13.2% | [5] 4.65% | [6] -5.45%

CC(=O)/C(=C/n1ccc(=O)[nH]c1=S)C(=O)Nc1ccccc1
inactive: [1] -23.1% | [2] -20.5% | [3] -18.6% | [4] 11.2% | [5] -12.7% | [6] -22.1%

O=C(O)C1(C(=O)O)Cc2ccccc2C1
inactive: [1] -15.6% | [2] -12.6% | [3] -9.15% | [4] -9.35% | [5] 9.85% | [6] 14.8%

Cc1ccc(S(=O)(=O)CCC(=O)c2ccccc2)cc1
inactive: [1] 9.3% | [2] 16% | [3] 0.95% | [4] 1.3% | [5] 3.25% | [6] 14.6%

CC(CC[C@@]1(C)C(=O)CCC2O[C@]21C)[C@H]1C[C@@H](c2ccoc2)OC1=O (stereo partly specified)
inactive: [1] 9.05% | [2] -31.8% | [3] -5.4% | [4] -15.8% | [5] -4.8% | [6] -70.9%

O=[N+]([O-])c1ccc(S(=O)(=O)c2ccc(N=CN3CCCC3)cc2)cc1
inactive: [1] 22.9% | [2] 16.4% | [3] 18.4% | [4] 4.05% | [5] 18% | [6] 23%

COc1nc2[nH]c(C)cc(=O)c2c2ccccc12
inactive: [1] 16.4% | [2] 14.8% | [3] 1.45% | [4] -26.8% | [5] -7% | [6] 2.8%

CC1=NNC(=O)CC1C(O)c1ccccc1 (stereo unspecified)
inactive: [1] -31.1% | [2] 3.65% | [3] -12.1% | [4] 3% | [5] -8.45% | [6] -11.4%

COc1ccc(/C(Nc2ccccc2)=C(\CCl)c2ccccc2)cc1OC
inactive: [1] 6.5% | [2] 7.75% | [3] 34.5% | [4] 5.1% | [5] 44.4% | [6] 9.25%

CN(C)C(N)=Nc1ncnc2ccccc12
inactive: [1] -14.6% | [2] 15.2% | [3] 0.45% | [4] 15.7% | [5] -5.85% | [6] -1.8%

Cc1ccc([N+](=O)[O-])cc1NC(=O)NCCO
inactive: [1] 1.15% | [2] 1.6% | [3] -6.3% | [4] -71% | [5] 1% | [6] -1.75%

Cc1ccc(NC(=O)c2ccc(Cl)cc2)cc1Cl
inactive: [1] 18.9% | [2] 1.35% | [3] 2.95% | [4] -9.65% | [5] 13.8% | [6] -2.3%

COc1ccc2c(c1)N(CC(C)CN(C)C)c1ccccc1S2 (stereo unspecified)
inactive: [1] 0.75% | [2] 25.7% | [3] -0.95% | [4] -3.75% | [5] 39.5% | [6] 11.4%

O=C1C2=C(OCCO2)C(=O)C2=C1OCO2
inactive: [1] 12.4% | [2] 18.4% | [3] 28% | [4] 7.55% | [5] 12.2% | [6] 4.4%

CN(Cc1ccc(Cl)cc1)C(=O)NCCCCCCNC(=O)N(C)Cc1ccc(Cl)cc1
active: [1] 96.8% | [2] 96.6% | [3] 95.7% | [4] 96.2% | [5] 95.7% | [6] 96.8%

CSc1ccc(NC(=S)NN(C)C)cc1
inactive: [1] -22.9% | [2] -25.3% | [3] -15.2% | [4] 9.35% | [5] 1.4% | [6] -7.65%

[N-]=[N+]=Nc1ccccc1-c1ccc([N+](=O)[O-])cc1
inactive: [1] -12.9% | [2] -11.5% | [3] 11.1% | [4] -32.2% | [5] 1.2% | [6] 29.6%

O=C1CC2CCCC23CC2(CCN13)OCCO2 (stereo unspecified)
inactive: [1] -3.15% | [2] 0.7% | [3] -0.3% | [4] -27.4% | [5] -2.3% | [6] 6.35%

COC(=O)C1CCC(=O)N1CN(C(C)=O)c1cc(OC)ccc1OC (stereo unspecified)
inactive: [1] 14.9% | [2] -0.05% | [3] 2.85% | [4] 6.45% | [5] -5.15% | [6] -50.1%

Cc1ccc(S(=O)(=O)N/N=C/C(C)(C)C)cc1
inactive: [1] 17.4% | [2] -3.25% | [3] 8.95% | [4] -19% | [5] -6.75% | [6] 16.6%

CC(C)(Oc1ccc(/C=C/C(=O)c2ccc(Cl)cc2)cc1)C(=O)Nc1c(Cl)cccc1Cl
inactive: [1] 0.85% | [2] -2.05% | [3] 2.6% | [4] 12.1% | [5] 12.8% | [6] 19%

N#CC(C(=O)/C(=N\NC(N)=O)C(C#N)c1ccc(Cl)cc1)c1ccc(Cl)cc1 (stereo unspecified)
inactive: [1] -33.6% | [2] -7.25% | [3] -22.1% | [4] 2.4% | [5] -7.05% | [6] -4.3%

CC(C)=Cc1cc(-c2cc(C=C(C)C)on2)no1
inactive: [1] 8.1% | [2] -7.05% | [3] 3.85% | [4] 1.15% | [5] -8% | [6] 4%

O=Cc1cccc2ccc3cccc(C(=O)O)c3c12
inactive: [1] 34% | [2] 12% | [3] 17.9% | [4] 13.2% | [5] 30.1% | [6] -8.7%

Clc1nnc(Cl)c2ncccc12
inactive: [1] 3.6% | [2] 8.3% | [3] -3.6% | [4] -2.95% | [5] -3% | [6] -1.75%

O=C(O)C(CS)NC1CC(=O)N(Cc2ccccc2)C1=O (stereo unspecified)
inactive: [1] 1.95% | [2] 9.8% | [3] 18.6% | [4] -19.3% | [5] -1.55% | [6] -8.25%

CCC1=C[C@H]2CN(CCc3c([nH]c4ccccc34)[C@@](C(=O)OC)(c3cc4c(cc3OC)N(C)[C@H]3C(C(=O)OC)=C[C@]5(CC)C=CCN6CC[C@]43[C@@H]65)C2)C1
inactive: [1] -14.7% | [2] -14.4% | [3] -4.75% | [4] -13.5% | [5] -0.8% | [6] -18.9%

O=C(C[n+]1cccc(C(=O)Nc2ccc(Cl)cc2)c1)Nc1ccccc1
inactive: [1] -10.9% | [2] -13.7% | [3] -2.45% | [4] 15.2% | [5] -4.35% | [6] 0.65%

CN(C)C(=O)C1CCC(=O)N1 (stereo unspecified)
inactive: [1] 3.1% | [2] 10.6% | [3] 6.6% | [4] -4.95% | [5] 10.6% | [6] -0.3%

CN1C(C(=O)O)CCC1C(=O)O (stereo unspecified)
inactive: [1] -1.2% | [2] 7.6% | [3] 6.55% | [4] -31.8% | [5] -0.4% | [6] 2%

CN(CN(C)/N=C/c1ccc(Cl)cc1)/N=C/c1ccc(Cl)cc1
inactive: [1] 1.05% | [2] 11.6% | [3] 7.95% | [4] 12.8% | [5] -4.8% | [6] 10.1%

C/C(CC(=O)Nc1ccc(NC(=O)/C(C)=N/NS(=O)(=O)c2ccc(C)cc2)cc1)=N\NS(=O)(=O)c1ccc(C)cc1
inactive: [1] 16.2% | [2] 2.95% | [3] -12.8% | [4] -6.35% | [5] -0.9% | [6] 27.1%

CC(=O)NCCCCCC(=O)O
inactive: [1] 38.9% | [2] 2.45% | [3] 11.9% | [4] 10.7% | [5] -2.65% | [6] 20.7%

COc1ccc(N2C(=O)OC3(CCN(Cc4ccccc4)CC3)C2=O)cc1
inactive: [1] -1.55% | [2] 13.2% | [3] 7.7% | [4] 8.25% | [5] 8% | [6] 16.4%
